# The full list was thinned out, with the strongest signals kept by preference.
# B1: AT5G01260(PC)(40) (Arabidopsis thaliana), Q9LFB0 (protein)
# chain: MIGIGRTLTSSSPSKIILEDLPPGIYRYGTEIFTSVPRKTFHHIKFLRLDSAQSSRILKPVPLRSSSIKDSQVNVEDEEIEASNKTVRVRFQLRKECVFGEHFFIVGDDPVFGGLWDPETALPLNWSDGNVWTVDLDLPVGRLVEFKLLLKAQTGEILWQPGPNRALETWETNKTIRICEDWDNADLQMMIEEDFVPYTNISSIGSEDEDEVLGSVQQNSSVVAVENAGYVSDESAQNSSFSIQSEKTMEPSNGALTAREVIKEAMFTEEESPVLVPGLIPLSDLDNEQVEVINEGKAETFPEVDKKQEPKAERNKKAKVKAISLFEKSEQEAVKSVEQRQYNAVEEEQQRLETEPLGTPDVLFENDIQWGRRTLYKLLSNFRLF
# Columns and labels:
# Experiment in all cases: glycan array binding signal (z-score within array); higher = stronger binding
# Settings in all cases: glycan notation: IUPAC condensed, linker removed
# [1] = target: Fuc(a1-2)Gal(b1-3)GalNAc(b1-3)Gal
# Outline: (§1)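 Glycan array data were curated from 3228 arrays in the Consortium for Functional Glycomics database and kept only where the protein sequence was available. Glycan names were converted to IUPAC-condensed notation, and columns mapping to the same glycan were averaged. The binding signal is a within-array Z-score, averaged across arrays of the same protein sequence at different concentrations or buffers and across linkers. Negative Z-scores can be read as non-binding.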
# Fuc(a1-2)Gal(b1-3)GlcNAc = target: Fuc(a1-2)Gal(b1-3)GlcNAc
# Outline: as §1
# [2] = target: Fuc(a1-2)Gal(b1-3)GlcNAc(b1-3)[Gal(b1-4)GlcNAc(b1-6)]Gal(b1-4)Glc
# Outline: as §1
# [3] = target: Fuc(a1-2)Gal(b1-4)GlcNAc(b1-3)Gal(b1-4)GlcNAc(b1-3)Gal(b1-4)GlcNAc
# Outline: as §1
# [4] = target: Fuc(a1-2)Gal(b1-4)[Fuc(a1-3)]GlcNAc
# Outline: as §1
# [5] = target: Fuc(a1-2)Gal(b1-4)[Fuc(a1-3)]GlcNAc(b1-2)[Fuc(a1-2)Gal(b1-4)[Fuc(a1-3)]GlcNAc(b1-4)]Man(a1-3)[Fuc(a1-2)Gal(b1-4)[Fuc(a1-3)]GlcNAc(b1-2)Man(a1-6)]Man(b1-4)GlcNAc(b1-4)GlcNAc
# Outline: as §1
# [6] = target: Fuc(a1-2)[Gal(a1-3)]Gal(b1-3)GlcNAc
# Outline: as §1
# [7] = target: Fuc(a1-2)[Gal(a1-3)]Gal(b1-4)GlcNAc(b1-2)Man
# Outline: as §1
# [8] = target: Fuc(a1-2)[Gal(a1-3)]Gal(b1-4)GlcNAc(b1-6)GalNAc
# Outline: as §1
# [9] = target: Fuc(a1-2)[GalNAc(a1-3)]Gal(b1-4)GlcNAc(b1-2)Man(a1-3)[Fuc(a1-2)[GalNAc(a1-3)]Gal(b1-4)GlcNAc(b1-2)Man(a1-6)]Man(b1-4)GlcNAc(b1-4)GlcNAc
# Outline: as §1
# [10] = target: Fuc(a1-2)[GalNAc(a1-3)]Gal(b1-4)GlcNAc(b1-6)GalNAc
# Outline: as §1
# [11] = target: Fuc(a1-2)[GalNAc(a1-3)]Gal(b1-4)[Fuc(a1-3)]GlcNAc(b1-3)GalNAc
# Outline: as §1
# [12] = target: Fuc(a1-3)[Gal(b1-4)]GlcNAc(b1-3)Gal(b1-3)[Fuc(a1-4)]GlcNAc
# Outline: as §1
# [13] = target: Fuc(a1-3)[Gal(b1-4)]GlcNAc(b1-3)Gal(b1-4)[Fuc(a1-3)]GlcNAc
# Outline: as §1
# [14] = target: Fuc(a1-3)[Gal(b1-4)]GlcNAc(b1-3)Gal(b1-4)[Fuc(a1-3)]GlcNAc(b1-3)Gal(b1-4)[Fuc(a1-3)]GlcNAc
# Outline: as §1
# [15] = target: Fuc(a1-3)[GalNAc(b1-4)]GlcNAc
# Outline: as §1
# [16] = target: Gal(a1-3)Gal(b1-3)[Fuc(a1-4)]GlcNAc(b1-2)Man(a1-3)[Gal(a1-3)Gal(b1-3)[Fuc(a1-4)]GlcNAc(b1-2)Man(a1-6)]Man(b1-4)GlcNAc(b1-4)GlcNAc
# Outline: as §1
# [17] = target: Gal(a1-3)Gal(b1-4)GlcNAc(b1-6)GalNAc
# Outline: as §1
# Gal(a1-3)GalNAc = target: Gal(a1-3)GalNAc
# Outline: as §1
# [18] = target: Gal(a1-3)[Gal(a1-4)]Gal(b1-4)GlcNAc
# Outline: as §1
# Gal(a1-4)Gal(b1-4)Glc = target: Gal(a1-4)Gal(b1-4)Glc
# Outline: as §1
# [19] = target: Gal(b1-3)GalNAc(b1-4)Gal(b1-4)Glc
# Outline: as §1
# [20] = target: Gal(b1-3)GlcNAc(b1-2)Man(a1-3)[Gal(b1-3)GlcNAc(b1-2)Man(a1-6)]Man(b1-4)GlcNAc(b1-4)GlcNAc
# Outline: as §1
# [21] = target: Gal(b1-3)GlcNAc(b1-6)[Gal(b1-3)]GalNAc
# Outline: as §1
# Gal(b1-3)GlcNAc6S = target: Gal(b1-3)GlcNAc6S
# Outline: as §1
# [22] = target: Gal(b1-3)[Fuc(a1-4)]GlcNAc(b1-2)Man(a1-3)[Gal(b1-3)[Fuc(a1-4)]GlcNAc(b1-2)Man(a1-6)]Man(b1-4)GlcNAc(b1-4)[Fuc(a1-6)]GlcNAc
# Outline: as §1
# [23] = target: Gal(b1-3)[GlcNAc(b1-6)]GalNAc
# Outline: as §1
# [24] = target: Gal(b1-4)GalNAc(a1-3)[Fuc(a1-2)]Gal(b1-4)GlcNAc
# Outline: as §1
# Gal(b1-4)GlcNAc = target: Gal(b1-4)GlcNAc
# Outline: as §1
# [25] = target: Gal(b1-4)GlcNAc(b1-2)Man(a1-3)[GlcNAc(b1-2)Man(a1-6)]Man(b1-4)GlcNAc(b1-4)GlcNAc
# Outline: as §1
# [26] = target: Gal(b1-4)GlcNAc(b1-2)[Gal(b1-4)GlcNAc(b1-4)]Man(a1-3)[GlcNAc(b1-4)][Gal(b1-4)GlcNAc(b1-2)[Gal(b1-4)GlcNAc(b1-6)]Man(a1-6)]Man(b1-4)GlcNAc(b1-4)GlcNAc
# Outline: as §1
# [27] = target: Gal(b1-4)GlcNAc(b1-2)[Gal(b1-4)GlcNAc(b1-6)]Man(a1-6)[Gal(b1-4)GlcNAc(b1-2)Man(a1-3)]Man(b1-4)GlcNAc(b1-4)GlcNAc
# Outline: as §1
# [28] = target: Gal(b1-4)GlcNAc(b1-2)[Gal(b1-4)GlcNAc(b1-6)]Man(a1-6)[Gal(b1-4)GlcNAc(b1-2)Man(a1-3)]Man(b1-4)GlcNAc(b1-4)[Fuc(a1-6)]GlcNAc
# Outline: as §1
# [29] = target: Gal3S(b1-4)[Fuc(a1-3)]Glc6S
# Outline: as §1
# Gal6S(b1-3)GlcNAc6S = target: Gal6S(b1-3)GlcNAc6S
# Outline: as §1
# [30] = target: GalNAc(a1-3)GalNAc(b1-3)Gal(a1-4)Gal(b1-4)Glc
# Outline: as §1
# [31] = target: GalNAc(b1-3)Gal(a1-4)Gal(b1-4)GlcNAc
# Outline: as §1
# [32] = target: GalNAc(b1-3)Gal(a1-6)Gal(b1-4)Glc
# Outline: as §1
# GalNAc(b1-4)GlcNAc = target: GalNAc(b1-4)GlcNAc
# Outline: as §1
# [33] = target: GlcNAc(a1-4)Gal(b1-4)GlcNAc(b1-3)Gal(b1-4)Glc
# Outline: as §1
# [34] = target: GlcNAc(b1-2)Man(a1-3)[GlcNAc(b1-2)Man(a1-6)]Man(b1-4)GlcNAc(b1-4)GlcNAc
# Outline: as §1
# [35] = target: GlcNAc(b1-3)Gal(b1-4)GlcNAc(b1-3)Gal(b1-4)GlcNAc(b1-2)[GlcNAc(b1-3)Gal(b1-4)GlcNAc(b1-3)Gal(b1-4)GlcNAc(b1-6)]Man(a1-6)[GlcNAc(b1-3)Gal(b1-4)GlcNAc(b1-3)Gal(b1-4)GlcNAc(b1-2)Man(a1-3)]Man(b1-4)GlcNAc(b1-4)[Fuc(a1-6)]GlcNAc
# Outline: as §1
# [36] = target: GlcNAc(b1-4)[GlcNAc(b1-6)]GalNAc
# Outline: as §1
# [37] = target: GlcNAc6S(b1-3)Gal(b1-4)GlcNAc
# Outline: as §1
# Neu5Ac(a2-3)Gal = target: Neu5Ac(a2-3)Gal
# Outline: as §1
# [38] = target: Neu5Ac(a2-3)Gal(b1-3)GlcNAc(b1-2)Man
# Outline: as §1
# [39] = target: Neu5Ac(a2-3)Gal(b1-3)[Neu5Ac(a2-6)]GalNAc
# Outline: as §1
# [40] = target: Neu5Ac(a2-3)Gal6S(b1-4)GlcNAc
# Outline: as §1
# Neu5Ac(a2-3)GalNAc = target: Neu5Ac(a2-3)GalNAc
# Outline: as §1
# [41] = target: Neu5Ac(a2-6)Gal(b1-4)GlcNAc(b1-2)Man(a1-6)[Gal(b1-4)GlcNAc(b1-2)Man(a1-3)]Man(b1-4)GlcNAc(b1-4)GlcNAc
# Outline: as §1
# [42] = target: Neu5Ac(a2-6)Gal(b1-4)GlcNAc(b1-3)Gal(b1-4)GlcNAc(b1-2)Man(a1-3)[Neu5Ac(a2-6)Gal(b1-4)GlcNAc(b1-3)Gal(b1-4)GlcNAc(b1-2)Man(a1-6)]GalNAc
# Outline: as §1
# [43] = target: Neu5Ac(a2-6)Gal(b1-4)GlcNAc(b1-3)Gal(b1-4)[Fuc(a1-3)]GlcNAc(b1-3)Gal(b1-4)[Fuc(a1-3)]GlcNAc
# Outline: as §1
# [44] = target: Neu5Ac(a2-6)Gal(b1-4)GlcNAc(b1-3)[Neu5Ac(a2-6)Gal(b1-4)GlcNAc(b1-6)]GalNAc
# Outline: as §1
# [45] = target: Neu5Ac(a2-8)Neu5Ac(a2-8)Neu5Ac
# Outline: as §1
# Neu5Ac(b2-6)GalNAc = target: Neu5Ac(b2-6)GalNAc
# Outline: as §1
# [46] = target: Neu5Gc(a2-3)Gal(b1-3)GlcNAc
# Outline: as §1
binder,measurement,setting,value
B1,glycan array binding signal (z-score),[1],-0.3
same,glycan array binding signal (z-score),Fuc(a1-2)Gal(b1-3)GlcNAc,-0.85
same,glycan array binding signal (z-score),[2],-0.343
same,glycan array binding signal (z-score),[3],-0.994
same,glycan array binding signal (z-score),[4],-0.291
same,glycan array binding signal (z-score),[5],0.175
same,glycan array binding signal (z-score),[6],0.172
same,glycan array binding signal (z-score),[7],-0.675
same,glycan array binding signal (z-score),[8],-0.256
same,glycan array binding signal (z-score),[9],-0.648
same,glycan array binding signal (z-score),[10],-0.387
same,glycan array binding signal (z-score),[11],7.04
same,glycan array binding signal (z-score),[12],0.431
same,glycan array binding signal (z-score),[13],-0.975
same,glycan array binding signal (z-score),[14],1.89
same,glycan array binding signal (z-score),[15],1.78
same,glycan array binding signal (z-score),[16],0.054
same,glycan array binding signal (z-score),[17],-0.159
same,glycan array binding signal (z-score),Gal(a1-3)GalNAc,2.32
same,glycan array binding signal (z-score),[18],9.44
same,glycan array binding signal (z-score),Gal(a1-4)Gal(b1-4)Glc,1.85
same,glycan array binding signal (z-score),[19],2.16
same,glycan array binding signal (z-score),[20],0.891
same,glycan array binding signal (z-score),[21],-0.659
same,glycan array binding signal (z-score),Gal(b1-3)GlcNAc6S,0.146
same,glycan array binding signal (z-score),[22],0.147
same,glycan array binding signal (z-score),[23],0.411
same,glycan array binding signal (z-score),[24],-0.618
same,glycan array binding signal (z-score),Gal(b1-4)GlcNAc,0.708
same,glycan array binding signal (z-score),[25],-0.702
same,glycan array binding signal (z-score),[26],-0.552
same,glycan array binding signal (z-score),[27],0.037
same,glycan array binding signal (z-score),[28],0.414
same,glycan array binding signal (z-score),[29],4.34
same,glycan array binding signal (z-score),Gal6S(b1-3)GlcNAc6S,-0.529
same,glycan array binding signal (z-score),[30],-0.513
same,glycan array binding signal (z-score),[31],2.47
same,glycan array binding signal (z-score),[32],-0.39
same,glycan array binding signal (z-score),GalNAc(b1-4)GlcNAc,8.76
same,glycan array binding signal (z-score),[33],-0.389
same,glycan array binding signal (z-score),[34],-0.443
same,glycan array binding signal (z-score),[35],0.144
same,glycan array binding signal (z-score),[36],0.541
same,glycan array binding signal (z-score),[37],1.26
same,glycan array binding signal (z-score),Neu5Ac(a2-3)Gal,-0.106
same,glycan array binding signal (z-score),[38],-0.011
same,glycan array binding signal (z-score),[39],-0.391
same,glycan array binding signal (z-score),[40],-0.571
same,glycan array binding signal (z-score),Neu5Ac(a2-3)GalNAc,-0.206
same,glycan array binding signal (z-score),[41],-0.165
same,glycan array binding signal (z-score),[42],0.243
same,glycan array binding signal (z-score),[43],-0.054
same,glycan array binding signal (z-score),[44],0.077
same,glycan array binding signal (z-score),[45],-0.58
same,glycan array binding signal (z-score),Neu5Ac(b2-6)GalNAc,-0.728
same,glycan array binding signal (z-score),[46],-0.145
